The values below come from PubChem BioAssay (NCI).

This is part of a sample that, as a whole, favours compounds with a hit. Of some 83,000 tested, about 20% had one in any assay.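 Values shown are percent growth following 48 h exposure of cells in 96-well plates to a single concentration of compound; below 10 was considered active.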 Unmarked numbers belong to inactive results. Activity calls are given as the source filed them.

Among the test systems are SK-MEL-2 melanoma; EKVX NSCLC; SN12C renal; UO-31 renal; TK-10 renal; ACHN renal; CAKI-1 renal; A498 renal; CCRF-CEM leukemia; MOLT-4 leukemia.
Common to all, as to assay: NCI-60 one-dose screen, 48 h (100 = growth as untreated, 0 = no growth, -100 = all killed)
Common to all, as to conditions: 10 µM unless noted

For the compound `COc1cnc2c(c1)C(=O)c1c-2n(CCCNC(C)C)c(=O)c2cc(Cl)ccc12`, the growth in the experiment with SK-MEL-2 melanoma was 70.2%; with EKVX NSCLC it was -32.7% (active); with SN12C renal it was 17.3%; in the experiment on UO-31 renal, -81.7% (active); in the experiment with TK-10 renal, -89.1% (active); in the experiment with ACHN renal it was -100% (active). Further, the growth was 28.8% in the experiment with CAKI-1 renal, -2.79% (active) with A498 renal, -41.1% (active) in the experiment with CCRF-CEM leukemia and -47% (active) in the experiment on MOLT-4 leukemia.
As for `COc1cc2c(c(OC)c1O)C(=O)C(OC)C(c1ccc(O)c(O)c1)O2` (stereo not given), the growth in the experiment with SK-MEL-2 melanoma was 46.9%; with EKVX NSCLC, 46.8%; in the experiment with SN12C renal, 26.6%; in the experiment on UO-31 renal, 44.8%; in the experiment with TK-10 renal, 66.1%; in the experiment with ACHN renal it was 21.6%. For the same compound, the growth is 28.4% in the experiment on CAKI-1 renal, -18.3% (active) in the experiment on A498 renal, -5.15% (active) in the experiment with CCRF-CEM leukemia and 9.18% (active) in the experiment on MOLT-4 leukemia.
On to `NS(=O)(=O)c1ccc(CCn2c(SCC(=O)N/N=C/c3cccnc3)nc3ccccc3c2=O)cc1`, for which the growth is 92% in the experiment on SK-MEL-2 melanoma; 96% in the experiment with EKVX NSCLC; 110% in the experiment on SN12C renal; 83.6% in the experiment on UO-31 renal; 109% with TK-10 renal; 102% with ACHN renal. For the same compound, the growth in the experiment on CAKI-1 renal is 95.6%; with A498 renal, 85.5%; with CCRF-CEM leukemia, 60.3%; in the experiment on MOLT-4 leukemia, 68.8%.
As to `CCn1c(Cc2ccccc2Nc2c(Cl)cccc2Cl)nnc1SCC(=O)Nc1cccc(OC)c1`, the growth in the experiment on SK-MEL-2 melanoma was 91.5%; in the experiment with EKVX NSCLC, 77.7%; with SN12C renal, 66.6%; in the experiment on UO-31 renal, 68.6%; in the experiment with TK-10 renal, 82.8%; with ACHN renal, 88.7%. Moreover, the growth was 84.6% in the experiment with CAKI-1 renal, 40.9% in the experiment with A498 renal, 73.1% with CCRF-CEM leukemia and 54.3% in the experiment on MOLT-4 leukemia.
`CCN(CC)CCCC(C)Nc1c(-c2ccccc2)cnc2cc(Cl)ccc12` (stereo not given): the growth in the experiment on SK-MEL-2 melanoma was 35.1%; with EKVX NSCLC, 83.4%; in the experiment with SN12C renal, 74.1%; in the experiment with UO-31 renal, 50.3%; in the experiment with TK-10 renal it was 59.8%; in the experiment on ACHN renal, 93%. Further, the growth was 85.8% in the experiment on CAKI-1 renal, 60% with A498 renal, 62.1% in the experiment on CCRF-CEM leukemia and 48.5% in the experiment on MOLT-4 leukemia.
As for `Cc1ccccc1NC(=O)c1sc2nc3c(cc2c1N)C(=O)CCC3`, the growth is 58.6% in the experiment with SK-MEL-2 melanoma; 87.5% in the experiment on EKVX NSCLC; 64.5% with SN12C renal; 77.5% in the experiment with UO-31 renal; 81.2% in the experiment on TK-10 renal; 49.3% in the experiment with ACHN renal. Also, the growth in the experiment on CAKI-1 renal is 55.4%; in the experiment on A498 renal, 31.3%; in the experiment with CCRF-CEM leukemia, 30.3%; in the experiment on MOLT-4 leukemia, 67.5%.
As for `O=C(CCCCCCN1CC(=O)N2[C@@H](c3ccc(Cl)c(Cl)c3)c3[nH]c4ccccc4c3C[C@H]2C1=O)NO`, the growth in the experiment on SK-MEL-2 melanoma is 79.9%; in the experiment on EKVX NSCLC, 64.6%; in the experiment with SN12C renal, 60.8%; in the experiment with UO-31 renal, 57%; in the experiment with TK-10 renal, 40.3%; with ACHN renal it was 70.2%. Besides, the growth in the experiment on CAKI-1 renal is 48.7%; with A498 renal it was 86%; with CCRF-CEM leukemia, 7.73% (active); with MOLT-4 leukemia, 8.86% (active).
For `COc1ccc(-c2nc3ccccc3n3cccc23)cc1`, the growth in the experiment on SK-MEL-2 melanoma was 111%; in the experiment with EKVX NSCLC it was 97.2%; with SN12C renal, 95.1%; with UO-31 renal, 45.7%; with TK-10 renal, 138%; with ACHN renal, 105%. The growth in the experiment on CAKI-1 renal was 85.5%; in the experiment on A498 renal it was 99.4%; in the experiment with CCRF-CEM leukemia, 89.9%; in the experiment on MOLT-4 leukemia, 101%.
For `CCOC(=O)C1C(=O)C=C(c2cc(OC)c(OC)c(OC)c2)CC1c1sc(N(C)Cc2ccccc2)nc1Cl` (stereo not given), the growth in the experiment on SK-MEL-2 melanoma was 71.9%; with EKVX NSCLC, 63.3%; with SN12C renal, 80.6%; in the experiment on UO-31 renal, 53%; with TK-10 renal it was 87.4%; with ACHN renal, 86.8%. Further, the growth with CAKI-1 renal was 46.8%; in the experiment with A498 renal, 86.1%; with CCRF-CEM leukemia, 82%; in the experiment on MOLT-4 leukemia it was 58.7%.
Consider `CC(C)(C)[Si](C)(C)OC1[C@@H](O[Si](C)(C)C(C)(C)C)[C@@H](CNC(=O)NC(=O)NC(=O)CCl)O[C@H]1n1cnc2c(NC(=O)Nc3ccccc3)ncnc21` (stereo not given in full), for which the growth with SK-MEL-2 melanoma is 84.9%; with EKVX NSCLC it was 86.3%; in the experiment on SN12C renal, 54.6%; in the experiment with UO-31 renal, -94.9% (active); in the experiment with TK-10 renal it was 97.2%; with ACHN renal, -12.9% (active). Also, the growth in the experiment on CAKI-1 renal was 76.2%; in the experiment with A498 renal it was 88.7%; with CCRF-CEM leukemia it was -30.4% (active); with MOLT-4 leukemia, 4.05% (active).
As for `CC(C)c1cccc(C#N)c1`, the growth with SK-MEL-2 melanoma is 120%; with EKVX NSCLC, 94%; in the experiment on SN12C renal it was 97.3%; in the experiment with UO-31 renal, 98.7%; with TK-10 renal, 121%; in the experiment on ACHN renal it was 115%. Besides, the growth was 98.9% with CAKI-1 renal, 92.3% with A498 renal, 90% in the experiment with CCRF-CEM leukemia and 101% in the experiment on MOLT-4 leukemia.
For the compound `COC1(OC)C2(Cl)CCC1(Cl)C(Cl)=C2Cl`, the growth is 95.2% with SK-MEL-2 melanoma; 104% in the experiment on EKVX NSCLC; 96.8% in the experiment on SN12C renal; 94.6% in the experiment on UO-31 renal; 119% in the experiment with TK-10 renal; 109% in the experiment with ACHN renal. Besides, the growth in the experiment with CAKI-1 renal is 109%; with A498 renal, 91%; in the experiment on CCRF-CEM leukemia, 103%; with MOLT-4 leukemia, 105%.
As to `CN(C)N1C(=O)c2c(Cl)c(Cl)c(Cl)c(Cl)c2C1=O`, the growth is 105% in the experiment on SK-MEL-2 melanoma; 124% with EKVX NSCLC; 103% in the experiment with SN12C renal; 95.9% with UO-31 renal; 98% in the experiment on TK-10 renal; 133% in the experiment on ACHN renal. In addition, the growth in the experiment with CAKI-1 renal was 126%; with A498 renal, 106%; in the experiment on CCRF-CEM leukemia it was 89%; in the experiment on MOLT-4 leukemia, 88.3%.
In the case of `O=C(/C=C/c1ccco1)c1ccccc1O`, the growth in the experiment with SK-MEL-2 melanoma was 108%; with EKVX NSCLC it was 104%; in the experiment with SN12C renal, 102%; in the experiment on UO-31 renal it was 87.5%; in the experiment with TK-10 renal it was 122%; with ACHN renal, 102%. The growth in the experiment with CAKI-1 renal is 99.3%; with A498 renal, 106%; in the experiment with CCRF-CEM leukemia it was 76.5%; in the experiment on MOLT-4 leukemia, 118%.
